Measured values from PubChem BioAssay AID1159580 (chemical genetic matrix, 2015).
Screen size: about 5,500 compounds; about 2,000 (36%) were called active. Inconclusive results (about 18%) are left out. Cut-off read from the data, not from the text of the source: active = normalized growth mostly below about 0.91 (no sharp cut-off); inconclusive = no clear call, values can overlap the other calls; inactive = mostly above about 0.92. The list shows a part of the results.

Experiment: chemical genetic growth profiling, strain panel (AID 1159580);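 note: tested at 20 µM; growth read once vehicle control cultures reached saturation at 30 °C; 1 = growth at the plate median or of vehicle wells; lower values mean less growth of the strain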
Settings: S. cerevisiae deletion strains, growth OD
[1] = locus YAL013W, strain DEP1, active compounds read low
[2] = locus YDL101C, strain DUN1, active compounds read low
[3] = locus YDR150W, strain NUM1, active compounds read low
[4] = locus YHR030C, strain SLT2, active compounds read low
[5] = locus YJR075W, strain HOC1, active compounds read low
[6] = locus YMR263W, strain SAP30, active compounds read low
[7] = locus YNL153C, strain GIM3, active compounds read low

Measured: normalized growth

COc1ccc(NC(=O)C(C)c2ccc(CC(C)C)cc2)cc1 (configuration not stated)
inactive: [1] 0.976 | [2] 0.956 | locus YDL134C, strain PPH21, active compounds read low 0.965 | [3] 0.91 | locus YEL061C, strain CIN8, active compounds read low 0.943 | [4] 0.916 | locus YLR058C, strain SHM2 (second series), active compounds read low 0.974 | locus YLR085C, strain ARP6, active compounds read low 0.878 | locus YML094W, strain GIM5, active compounds read low 0.903 | [6] 0.963 | locus YMR307W, strain GAS1, active compounds read low 0.774 | [7] 0.932 | locus YNL298W, strain CLA4 (second series), active compounds read low 0.937 | locus YNL322C, strain KRE1, active compounds read low 0.967 | locus YPL055C, strain LGE1, active compounds read low 0.838 | locus YPR135W, strain CTF4, active compounds read low 0.855
active: locus YBR229C, strain ROT2, active compounds read low 0.897 | locus YCL061C, strain MRC1, active compounds read low 0.848 | locus YGR078C, strain PAC10, active compounds read low 0.886 | locus YHR087W, strain rtc3, active compounds read low 0.824 | locus YJR043C, strain POL32, active compounds read low 0.907 | [5] 0.804 | locus YKL190W, strain CNB1, active compounds read low 0.914 | locus YLR039C, strain RIC1, active compounds read low 0.527 | locus YLR262C, strain YPT6, active compounds read low 0.46 | locus YMR219W, strain ESC1, active compounds read low 0.94 | locus YNR030W, strain Alg12, active compounds read low 0.872 | locus YPL241C, strain CIN2, active compounds read low 0.858

CC(C)Cc1ccc(C(C)C(=O)Nc2nn(C)c3ccccc23)cc1 (configuration not stated)
inactive: locus YAR019C, strain CDC15, active compounds read low 0.993 | locus YBL105C, strain PKC1, active compounds read low 0.986 | locus YBR135W, strain CKS1, active compounds read low 0.974 | locus YBR136W, strain MEC1, active compounds read low 0.99 | locus YBR160W, strain CDC28, active compounds read low 0.984 | locus YDL017W, strain CDC7, active compounds read low 0.967 | locus YDL028C, strain MPS1, active compounds read low 0.997 | [2] 0.993 | locus YDL108W, strain KIN28, active compounds read low 0.992 | locus YDL132W, strain cdc53, active compounds read low 0.998 | locus YDL214C, strain PRR2, active compounds read low 0.931 | locus YDR054C, strain cdc34, active compounds read low 0.968 | locus YDR226W, strain ADK1, active compounds read low 0.991 | locus YDR477W, strain SNF1, active compounds read low 0.932 | locus YER123W, strain YCK3, active compounds read low 0.922 | locus YER133W, strain GLC7, active compounds read low 0.945 | locus YFL009W, strain cdc4, active compounds read low 0.985 | locus YFL029C, strain CAK1, active compounds read low 0.994 | locus YFR003C, strain YPI1, active compounds read low 0.993 | locus YFR019W, strain FAB1, active compounds read low 0.962 | locus YFR028C, strain CDC14, active compounds read low 0.988 | locus YGR040W, strain KSS1, active compounds read low 0.915 | locus YGR052W, strain FMP48, active compounds read low 0.983 | locus YGR092W, strain DBF2, active compounds read low 0.931 | [4] 0.944 | locus YHR079C, strain IRE1, active compounds read low 0.945 | locus YHR082C, strain KSP1, active compounds read low 0.94 | locus YHR205W, strain SCH9, active compounds read low 0.909 | locus YIL147C, strain SLN1, active compounds read low 0.989 | locus YJL095W, strain BCK1, active compounds read low 0.965 | locus YJL128C, strain PBS2, active compounds read low 0.948 | locus YJL157C, strain FAR1, active compounds read low 0.942 | locus YJR016C, strain ILV3, active compounds read low 0.99 | locus YJR066W, strain TOR1 (second series), active compounds read low 0.902 | locus YJR066W, strain TOR1, active compounds read low 0.982 | locus YKL048C, strain ELM1, active compounds read low 0.965 | locus YKL067W, strain YNK1, active compounds read low 0.939 | locus YKL101W, strain HSL1, active compounds read low 0.933 | locus YKL193C, strain SDS22, active compounds read low 0.975 | locus YKL203C, strain TOR2, active compounds read low 0.981 | locus YLR133W, strain CKI1, active compounds read low 0.93 | locus YLR403W, strain SFP1, active compounds read low 0.772 | locus YML070W, strain DAK1, active compounds read low 0.918 | locus YMR001C, strain CDC5, active compounds read low 0.973 | locus YMR205C, strain PFK2 (second series), active compounds read low 0.928 | locus YMR277W, strain FCP1, active compounds read low 0.975 | locus YNL006W, strain LST8, active compounds read low 0.993 | locus YNL020C, strain ARK1, active compounds read low 0.935 | locus YNL161W, strain CBK1, active compounds read low 0.991 | locus YNL183C, strain NPR1, active compounds read low 0.927 | locus YNL207W, strain RIO2, active compounds read low 0.976 | locus YNL222W, strain SSU72, active compounds read low 0.99 | locus YNL307C, strain MCK1 (second series), active compounds read low 0.944 | locus YOL078W, strain AVO1, active compounds read low 0.987 | locus YOL136C, strain PFK27, active compounds read low 0.916 | locus YOR061W, strain CKA2, active compounds read low 0.938 | locus YOR119C, strain RIO1, active compounds read low 0.988 | locus YOR231W, strain MKK1, active compounds read low 0.896 | locus YOR329C, strain SCD5, active compounds read low 0.99 | locus YPL031C, strain PHO85, active compounds read low 0.941 | locus YPL153C, strain RAD53, active compounds read low 0.934 | locus YPL204W, strain HRR25, active compounds read low 0.906 | locus YPL209C, strain IPL1, active compounds read low 0.982 | locus YPL256C, strain CLN2, active compounds read low 0.88 | locus YPR025C, strain CCL1, active compounds read low 0.986 | locus YPR106W, strain ISR1, active compounds read low 0.979 | locus YPR111W, strain DBF20, active compounds read low 0.955 | strain NNK1, active compounds read low 0.98 | strain TSCII, active compounds read low 0.992
active: locus YLR113W, strain HOG1, active compounds read low 0.855

CN1C2CCC1CC(NC(=O)c1nn(C)c3ccccc13)C2 (configuration not stated)
inactive: [1] 1.02 | locus YAL040C, strain CLN3, active compounds read low 1.01 | locus YCL061C, strain MRC1 (second series), active compounds read low 1.01 | [3] 1 | locus YDR363W, strain ESC2, active compounds read low 1 | locus YER002W, strain NOP16, active compounds read low 0.992 | [5] 1.01 | [6] 0.999 | locus YNL128W, strain TEP1, active compounds read low 0.987 | [7] 0.999 | locus YNL175C, strain NOP13, active compounds read low 1.01 | locus YNL197C, strain WHI3, active compounds read low 1.01 | locus YNL224C, strain SQS1, active compounds read low 1 | locus YOR083W, strain WHI5 (second series), active compounds read low 1.02
